TIM10 inh: growth inhibitors of isogenic TIM10 control yeast, primary screen, counter-screen for tim10-1 yeast inhibitor project, luminescence, uHTS; AID 463195, 2010; inhibition, % at 10 µM; S. cerevisiae TIM10 strain growth, BacTiter-Glo luminescence, 24 h; 330,000 compounds, 1.4% hits;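 active = inhibition of 40% or more at the single tested concentration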;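 also: wild-type TIM10 isogenic control strain grown at permissive 25 °C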
NALP1 inh: NALP1 inflammasome inhibitors in reconstituted yeast, colorimetric, S. cerevisiae, triplicate retest; S. cerevisiae NALP1/ASC/caspase-1 growth, X-gal OD620, 72 h; inhibition, % at 10 µM; 280,000 compounds, 0.61% hits; AID 2071, 2009; in the data active = inhibition mostly above about 24%, no sharp cut-off; inactive = mostly below about 32%
tim10-1 inh: growth inhibitors of tim10-1 mutant yeast, primary screen, luminescence, uHTS | S. cerevisiae tim10-1 ts strain growth, BacTiter-Glo, 24 h | inhibition, % at 20 µM | 330,000 compounds, 2.2% hits | AID 463190, 2010;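 active = inhibition of at least 40%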;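 also: mutant grown at 25 °C; 0% = DMSO wells with yeast and 100% = wells holding no yeast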
tim23-1 inh: growth inhibitors of tim23-1 mutant yeast, primary screen, luminescence, uHTS; inhibition, % at 20 µM; 330,000 compounds, 1.3% hits; S. cerevisiae tim23-1 growth, BacTiter-Glo luminescence, 24 h; AID 463212, 2010;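 active = growth inhibition of the mutant yeast at or above 50%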;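 also: temperature-sensitive mutant grown at 25 °C; plate controls were DMSO-treated mutant yeast for no effect and medium wells lacking yeast for full effect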
NLRP3 yeast inh: NALP3 inflammasome inhibitors in reconstituted yeast, primary screen, luminescence, uHTS | inhibition, % at 10 µM | AID 2825, 2010 | Yeast reconstituted NLRP3/ASC/caspase-1, beta-gal luminescence, 24 h | 330,000 compounds, 0.39% hits;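 active = inhibition of 50% or more; inactive = inhibition below 50%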;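 also: plate controls were induced DMSO wells for no effect and uninduced yeast grown without galactose for full effect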
V-ATPase pHluor: regulators of yeast V-ATPase proton pumping, primary screen, pHLuorin cytosolic pH fluorescence | AID 504577, 2011 | S. cerevisiae | response, % at 10 µM | 350,000 compounds, 0.37% hits; in the data active = response mostly above about 7.3%, no sharp cut-off; inactive = mostly below about 5.4%; also: actives read high
tim10-1 conf: growth inhibitors of tim10-1 mutant yeast, confirmation, single concentration, luminescence, S. cerevisiae; inhibition, % at 20 µM; AID 463213, 2010; S. cerevisiae tim10-1 ts strain growth, BacTiter-Glo, 24 h; 7,400 compounds, 56% hits; shares compounds with tim10-1 inh;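 active = inhibition of yeast growth at or above a set limit in either of two repeat tests at 20 µM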;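 also: tim10-1 mutant grown at permissive 25 °C to find synthetic lethal compounds; 0% = DMSO yeast wells and 100% = medium wells without yeast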
Starred values were filed as active, the others as inactive; / = no result given. Hits are enriched below; roughly 4.2% of the tested compounds scored in any of these assays.

SMILES	TIM10 inh	NALP1 inh	tim10-1 inh	tim23-1 inh	NLRP3 yeast inh	V-ATPase pHluor	tim10-1 conf
CC(C)Cc1csc(NC(=O)c2ccccc2Cl)c1C(=O)O	5.6	12.8	12.0	9.5	-15.0	-2.1	/
Nc1nonc1-n1nnc(C(=O)N/N=C/c2ccccc2Cl)c1-c1ccccc1	9.4	-3.9	-15.9	5.5	19.6	-2.5	/
COc1ccc(-c2nc(CSCC(=O)NC3CCCc4ccccc43)c(C)o2)cc1OC (stereo unspecified)	20.6	-2.4	41.1*	29.2	2.1	-0.4	10.9
CC1CN(c2nnc(-c3ccccc3)c3ccccc23)CC(C)O1 (stereo unspecified)	18.7	17.1	8.3	27.2	12.9	-0.2	/
COc1ccc(CCNc2cc(C)nc3c(-c4ccccc4)c(C)nn23)cc1OC	18.0	18.2	42.9*	24.9	17.6	0.4	19.9
Cc1ccccc1Nc1nc(-c2ccccc2)c(C(=O)Nc2cccnc2)s1	17.7	37.1	17.6	13.2	27.4	0.8	/
CCOC(=O)c1sc2ncnc(NCc3ccco3)c2c1C	25.9	-4.4	47.4*	36.4	16.7	6.5	35.0*
Cc1ccc(NC(=S)Nc2cccc3ccccc23)cc1F	27.3	10.3	48.6*	35.6	26.8	9.0	25.9
COc1ccc(C(=O)Nc2cc(C(F)(F)F)ccc2-n2cncn2)cc1	-15.9	5.5	24.6	10.6	14.1	-0.5	/
O=S(=O)(c1ccc(NC(=S)N/N=C/c2ccc(Oc3ccccc3)cc2)cc1)N1CCOCC1	-9.3	-29.6	4.4	-1.5	2.8	-4.1	/
CCc1c(C)[nH]c2ccc(OC)cc2c1=S	16.0	0.6	46.2*	23.9	15.3	1.3	35.9*
O=S(=O)(c1ccc2c(c1)OCCO2)N1CCC(O)(c2ccc(Cl)cc2)CC1	13.3	35.2*	49.5*	35.1	15.3	1.1	35.8*
O=C(CCc1nnc(-c2ccc3c(c2)OCO3)o1)N1CCC(c2ccc(F)cc2)C1 (stereo unspecified)	39.8	4.9	9.0	22.0	28.3	2.3	/
CN(/N=C/c1ccc([N+](=O)[O-])o1)c1ccccc1	34.2	5.0	52.0*	36.6	35.8	1.3	41.4*
Cc1nn2c(N3CCOCC3)cc(C(C)(C)C)nc2c1-c1ccc(Cl)cc1	9.1	13.4	17.9	12.3	4.3	5.2	/
O=C(c1ccccc1)N1CCN=C1SCc1ccc([N+](=O)[O-])cc1	2.3	28.4	15.5	14.7	-13.8	-2.5	/
N#CC1=C(N)Oc2cc3c(cc2C1c1ccc(Cl)cc1)OCO3 (stereo unspecified)	-11.1	4.7	43.5*	29.2	12.4	-0.5	-10.8
N/C(=N\OC(=O)c1cccc(Cl)c1)c1ccncc1	20.1	-16.7	42.2*	22.4	1.9	2.9	30.4*
CCN1C(=O)CC(N2CCOCC2)C1=O (stereo unspecified)	-10.2	-14.8	7.1	-1.9	-14.4	-0.3	/
O=C(O)c1cc2ccc3cccc4ccc(c1)c2c34	34.5	14.5	42.7*	33.0	17.0	2.0	23.2
COC(=O)C1=C(C)N(C)C(=S)N(C)C1c1cccc(Br)c1 (stereo unspecified)	25.0	11.9	41.5*	44.4	19.4	6.3	27.4
CCCCNC(=S)N=Nc1c(O)[nH]c2ccccc12	31.6	0.3	46.5*	43.6	3.0	-2.4	41.4*
CCOc1ccc(NC(=O)c2cccc3c2C(=O)N(Cc2cccnc2)C3)cc1	33.5	24.1	42.5*	24.9	25.3	0.3	34.7*
N/C(=N\OC(=O)c1cc(Br)ccc1Cl)c1cccnc1	31.4	-11.3	46.6*	-13.2	-5.6	0.9	48.5*
Cc1ccccc1NC(=O)c1ccc(F)c(S(=O)(=O)N2CCN(c3ccccn3)CC2)c1	33.2	4.7	41.4*	44.5	5.7	-3.4	38.6*
SMILES	TIM10 inh	NALP1 inh	tim10-1 inh	tim23-1 inh	NLRP3 yeast inh	V-ATPase pHluor	tim10-1 conf
O=C(c1cc(C2CC2)nc2ccccc12)N1N=C(C(F)F)CC1(O)C(F)F (stereo unspecified)	6.4	6.7	10.9	10.0	8.1	1.7	/
N#Cc1ccccc1COC(=O)CCN=C1NS(=O)(=O)c2ccccc21	-0.7	/	7.3	10.9	22.7	-0.1	/
CCSC(=O)CCCCCCCCCCCO	15.4	6.5	40.3*	26.2	48.6	-4.9	36.4*
Cn1c(CCN2CCN(c3ccccc3)CC2)nc2cc(NC(=O)c3ccco3)ccc21	9.0	9.5	19.9	14.2	13.6	2.5	/
COC(=O)CSc1nnc(Cc2ccccc2)n1-c1ccc(C)cc1	19.3	1.3	41.0*	15.8	1.2	1.1	25.5
Cc1ccc(S(=O)(=O)N(CC(=O)Nc2cccc([N+](=O)[O-])c2)C(=O)N2CCN(C)CC2)cc1	0.5	/	1.2	7.5	-2.5	-1.9	/
CCOc1ccccc1NC(=O)NNS(=O)(=O)c1cc(C)ccc1C	10.0	20.1	11.0	16.4	17.6	-2.5	/
O=C(CCCN1C(=O)c2cccc3cccc(c23)C1=O)N1CCN(c2ccc(F)cc2)CC1	23.8	8.2	12.9	40.1	29.4	-1.6	/
NC(N)=N/N=C/c1ccccc1	11.2	17.9	-2.6	4.5	-4.5	3.8	/
Cc1ccc(C)c(N2CCN(C(=O)c3cc4c(C)nc5ccccc5c4o3)CC2)c1	12.8	6.5	27.7	16.1	15.6	6.2	/
Cc1ccc(C)c(N(C(=O)CNC(=O)c2ccco2)C(C(=O)NCC2CCCO2)c2ccccc2)c1 (stereo unspecified)	-6.3	0.3	14.1	18.0	6.3	-3.2	/
O=C(Nc1ccccc1N1CCN(C(=O)c2ccc(Cl)cc2)CC1)c1cccc([N+](=O)[O-])c1	20.1	23.8	41.6*	31.9	21.2	-1.4	13.3
COc1ccccc1N1CCN(C(=O)CCc2ccc(S(=O)(=O)NCC(C)C)cc2)CC1	26.2	6.7	16.3	17.1	5.5	-0.9	/
Cn1c(=O)c2c(nc(Oc3ccc(-c4ccccc4)cc3)n2C)n(C)c1=O	19.0	11.5	40.1*	13.9	30.0	-0.2	4.8
CC(C)(C)C(=O)Nc1cc(C(F)(F)F)ccc1N1CCOCC1	4.2	11.0	9.6	2.8	-0.3	0.4	/
O=C(c1cc(COc2ccc(F)cc2Cl)on1)N1CCN(c2cnccn2)CC1	34.4	6.8	50.5*	47.4	26.5	-1.7	47.5*
CCn1c(SCc2ccccc2)nnc1-c1cccs1	30.7	-77.2	39.1	37.1	14.2	-7.2	/
COc1cc(C(=O)O/N=C(\N)Cc2ccc([N+](=O)[O-])cc2)cc(OC)c1OC	25.4	0.1	63.3*	22.4	-17.6	5.4	53.2*

Compound activity: PubChem, several laboratories
